# Source: the supplement of paper PMC8728848
# This excerpt belongs to a sample that is enriched for the strongest signals.
# What was measured:
# Experiment in all cases: glycan array binding signal (z-score within array); higher = stronger binding
# Details in all cases: glycan notation: IUPAC condensed, linker removed
# Fuc(a1-2)Gal = target: Fuc(a1-2)Gal
# How it was run: (§1)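 Glycan array data came from 3228 arrays in the Consortium for Functional Glycomics database, and only arrays with an available protein sequence were kept. Glycan names were put into IUPAC-condensed notation, and columns mapping to the same glycan were averaged. The binding signal is a within-array Z-score, averaged across arrays of one protein sequence run at different concentrations or buffers and across linkers. A negative Z-score can be read as non-binding.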
# [1] = target: Fuc(a1-2)Gal(b1-3)GlcNAc(b1-3)Gal(b1-4)Glc
# How it was run: as §1
# [2] = target: Fuc(a1-2)Gal6S(b1-4)GlcNAc
# How it was run: as §1
# [3] = target: Fuc(a1-3)[Gal(b1-4)]GlcNAc(b1-2)Man(a1-3)[Fuc(a1-3)[Gal(b1-4)]GlcNAc(b1-2)Man(a1-6)]Man(b1-4)GlcNAc(b1-4)GlcNAc
# How it was run: as §1
# [4] = target: Fuc(a1-3)[Gal(b1-4)]GlcNAc(b1-2)Man(a1-6)[Gal(b1-4)GlcNAc(b1-2)Man(a1-3)]Man(b1-4)GlcNAc(b1-4)GlcNAc
# How it was run: as §1
# [5] = target: Fuc(a1-3)[GalNAc(b1-4)]GlcNAc
# How it was run: as §1
# Fuc(b1-3)GlcNAc = target: Fuc(b1-3)GlcNAc
# How it was run: as §1
# Gal(a1-3)GalNAc = target: Gal(a1-3)GalNAc
# How it was run: as §1
# [6] = target: Gal(b1-3)GlcNAc(b1-3)Gal(b1-4)Glc
# How it was run: as §1
# [7] = target: Gal(b1-3)GlcNAc(b1-3)Gal(b1-4)GlcNAc
# How it was run: as §1
# [8] = target: Gal(b1-3)[Neu5Ac(a2-6)]GlcNAc(b1-6)Gal(b1-4)Glc
# How it was run: as §1
# [9] = target: Gal(b1-4)GlcNAc(b1-3)[Gal(b1-4)GlcNAc(b1-6)]GalNAc
# How it was run: as §1
# [10] = target: Gal(b1-4)GlcNAc(b1-6)GalNAc
# How it was run: as §1
# [11] = target: Gal(b1-4)GlcNAc(b1-6)[Gal(b1-3)]GalNAc
# How it was run: as §1
# Gal6S(b1-4)Glc6S = target: Gal6S(b1-4)Glc6S
# How it was run: as §1
# Gal6S(b1-4)GlcNAc6S = target: Gal6S(b1-4)GlcNAc6S
# How it was run: as §1
# [12] = target: GlcNAc(a1-6)Gal(b1-4)GlcNAc
# How it was run: as §1
# [13] = target: GlcNAc(b1-3)[GlcNAc(b1-6)]GlcNAc(b1-4)GlcNAc
# How it was run: as §1
# [14] = target: Man(a1-2)Man(a1-2)Man(a1-3)[Man(a1-2)Man(a1-3)[Man(a1-2)Man(a1-6)]Man(a1-6)]Man(b1-4)GlcNAc(b1-4)GlcNAc
# How it was run: as §1
# [15] = target: Man(a1-2)Man(a1-2)Man(a1-6)[Man(a1-3)]Man
# How it was run: as §1
# [16] = target: Man(a1-2)Man(a1-3)[Man(a1-2)Man(a1-6)]Man
# How it was run: as §1
# [17] = target: Man(a1-2)Man(a1-3)[Man(a1-3)[Man(a1-6)]Man(a1-6)]Man(b1-4)GlcNAc(b1-4)GlcNAc
# How it was run: as §1
# [18] = target: Neu5Ac(a2-3)Gal(b1-3)GalNAc(b1-4)[Neu5Ac(a2-3)]Gal(b1-4)Glc
# How it was run: as §1
# [19] = target: Neu5Ac(a2-3)Gal(b1-3)GlcNAc
# How it was run: as §1
# [20] = target: Neu5Ac(a2-3)Gal(b1-4)GlcNAc
# How it was run: as §1
# [21] = target: Neu5Ac(a2-8)Neu5Ac(a2-8)Neu5Ac(a2-3)[GalNAc(b1-4)]Gal(b1-4)Glc
# How it was run: as §1
binder,measurement,setting,value
"NcCVNHO (Neurospora crassa), Q7S6U4 (protein) MSFHVTAEDARIEVRDNRTILFARLRREDGEWNDASYELDQIIGNNDGHFQWGGQNFTETAEDIRFHPKEGAAEQPILRARLRDCNGEFHDRDVNLTEIVENVNGEFQAKF",glycan array binding signal (z-score),Fuc(a1-2)Gal,-0.209
same,glycan array binding signal (z-score),[1],5.47
same,glycan array binding signal (z-score),[2],-0.185
same,glycan array binding signal (z-score),[3],-0.194
same,glycan array binding signal (z-score),[4],-0.185
same,glycan array binding signal (z-score),[5],-0.254
same,glycan array binding signal (z-score),Fuc(b1-3)GlcNAc,-0.209
same,glycan array binding signal (z-score),Gal(a1-3)GalNAc,-0.225
same,glycan array binding signal (z-score),[6],4.71
same,glycan array binding signal (z-score),[7],-0.264
same,glycan array binding signal (z-score),[8],4.11
same,glycan array binding signal (z-score),[9],-0.246
same,glycan array binding signal (z-score),[10],-0.228
same,glycan array binding signal (z-score),[11],-0.196
same,glycan array binding signal (z-score),Gal6S(b1-4)Glc6S,-0.209
same,glycan array binding signal (z-score),Gal6S(b1-4)GlcNAc6S,-0.172
same,glycan array binding signal (z-score),[12],-0.245
same,glycan array binding signal (z-score),[13],-0.297
same,glycan array binding signal (z-score),[14],8.87
same,glycan array binding signal (z-score),[15],4.66
same,glycan array binding signal (z-score),[16],4.86
same,glycan array binding signal (z-score),[17],0.23
same,glycan array binding signal (z-score),[18],-0.244
same,glycan array binding signal (z-score),[19],-0.217
same,glycan array binding signal (z-score),[20],-0.24
same,glycan array binding signal (z-score),[21],-0.24
